The whole screen tested about 4,100 compounds, of which about 1,600 (39%) were called active. About 25% were inconclusive and are not listed. The call rests on the fitted dose curve; in most records, active means well fitted inhibition curve with a large enough effect; inconclusive means small, poorly fitted or top-dose-only effect; inactive means no such curve, though single readings can be large or run the other way. The list shows a part of the results.
Test: qHTS Validation assay for Inhibitors of Plasmodium falciparum Dd2 growth in vitro; further: nearly all actives have a fitted effect of over 70% in size
Settings: P. falciparum Dd2 in RBCs, SYBR Green growth, 72 h; series mostly up to 28.7 µM
Outline: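 P. falciparum Dd2-infected red blood cells (2.5% hematocrit, 0.3% parasitemia) grown 72 h at 37 °C under 5% O2 with compounds in a titration, 29 uM to 0.5 nM final. Growth read as SYBR Green-1 fluorescence after ~16 h lysis; artesunate 300 nM as positive control.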
Potency means the concentration at half of the fitted maximal effect.

Potency, active:
CCOc1cccc(C2c3[nH]c4ccccc4c3CCN2C(=O)CSCc2ccc(F)cc2)c1 (stereo not drawn) 15000 nM
CCOc1cc(C(=O)N2CCc3c([nH]c4ccccc34)C2c2ccccc2)cc(OCC)c1OCC (stereo not drawn) 7500 nM
CN1N=C(C(=O)N2CCc3c([nH]c4ccccc34)C2c2ccccc2Cl)CCC1=O (stereo not drawn) 5310 nM
COc1ccc2nc3cc(Cl)ccc3c(Nc3cc(C(C)C)c(O)cc3C)c2c1 266 nM
Oc1ccccc1CN1CC(CNc2cccnc2)C2(C1)CN(c1ccccc1)C2 (stereo not drawn) 10900 nM
Clc1cnccc1CN1CC(CNc2ccccc2)C2(C1)CN(c1ccccc1)C2 (stereo not drawn) 13700 nM
CC(C)c1ccc(CN2CC(CNc3cccnc3)C3(C2)CN(c2ccccc2)C3)cc1 (stereo not drawn) 4850 nM
Cc1ccc2oc(=O)c3cnn(CC(=O)Nc4cccc(C(F)(F)F)c4)c3c2c1 2660 nM
COc1cc(NC(=O)Cn2ncc3c(=O)oc4ccccc4c32)cc(OC)c1OC 2660 nM
COc1ccc(CC(=O)NCc2cc(C)cc3c(C)c(C)[nH]c23)c(OC)c1 8410 nM
COc1ccc(-c2nc3c(c(SCc4ccc(Br)cc4)n2)Cc2c(CO)cnc(C)c2O3)cc1 66.8 nM
CCCCn1cc(S(=O)(=O)c2ccc(Cl)cc2)c(=O)c2cc(F)c(N3CCCCC3)cc21 15000 nM
C1CCC(CNc2c3c(nc4nnnn24)CCCC3)CC1 13300 nM
Oc1ccccc1-c1cc(-c2cccnc2)c2cncn2c1 1720 nM
Oc1ccccc1-c1cc(C2=CCOCC2)c2cncn2c1 9680 nM
NS(=O)(=O)c1ccc(N/N=C/c2cn(-c3ccccc3)nc2-c2cccs2)cc1 335 nM
O=C(O)c1ccc(N/N=C/c2cn(-c3ccccc3)nc2-c2cccs2)cc1 2660 nM
COCC(C)n1c(C)cc(C(=O)CSc2nnc(Nc3ccccc3F)s2)c1C (stereo not drawn) 2990 nM
CCOC(=O)c1cc(C)n(CC2CCC(C(=O)Nc3cccc(Cl)c3)CC2)c1C (stereo not drawn) 8410 nM
CC(C)CCN1CCC(N2CCN(S(=O)(=O)c3ccc4c(c3)CCCC4)CC2)C1=O (stereo not drawn) 9440 nM
O=C1NC(=S)S/C1=C\C=C\c1ccc([N+](=O)[O-])o1 5310 nM
Cc1ccc(NC(=O)N2CCC(N3C(=O)C4(CCCCC4)C3c3ccncc3)CC2)cc1C (stereo not drawn) 7500 nM
CCNc1nc(NC(C)(C)C)nc(N2CCCC2)n1 2370 nM
CCOC(=O)c1c(NC(=O)C[n+]2ccc(N(C)C)cc2)sc(C)c1C 1330 nM
O=C(Nc1cc(Cl)ccc1O)c1cc2nc(-c3ccc4c(c3)OCO4)cc(C(F)(F)F)n2n1 2660 nM
COc1ccc(-c2c(C)nn3c(N)c(C#N)cnc23)cc1OC 1680 nM
CC1CC(C)CN(C(=O)c2ccc3ccccc3c2)C1 (stereo not drawn) 2370 nM
COc1cc2ccccc2cc1C(=O)N1CC(C)CC(C)C1 (stereo not drawn) 2370 nM
COc1cc2ccccc2cc1C(=O)N1CCCC(C(F)(F)F)C1 (stereo not drawn) 5310 nM
Cc1ccc(S(=O)(=O)Nc2ccc(-c3cn4ccc(C)cc4n3)cc2)cc1 6680 nM
CCN(CC)CCOC(=O)c1ccc(NC(=O)c2cc3c(=O)n(CC)c4ccccc4c3s2)cc1 2660 nM
CCCCNC(=O)c1onc(CSc2nc3ccccc3[nH]2)c1C(=O)NCCCC 5310 nM
CN(C)c1cc[n+](CC(=O)c2ccc(Br)cc2)cc1 7500 nM
Cc1oc2ccc(O)c(CN3CCCCCC3)c2c1C(=O)Nc1cccc(Cl)c1C 842 nM
Cc1oc2ccc(O)c(CN3CCN(Cc4ccccc4)CC3)c2c1C(=O)Nc1cccc(Cl)c1C 596 nM
COc1ccc(NC(=O)c2c(C)oc3ccc(O)c(CN4CCN(Cc5ccccc5)CC4)c23)cc1 2660 nM
CC1CCCN(Cc2c(O)ccc3c(=O)c(-c4ccc(Cl)cc4)c(C(F)(F)F)oc23)C1 (stereo not drawn) 842 nM
CCc1cc2c(=O)c(-c3cnn(-c4ccccc4)c3)c(C)oc2c(CN2CCCCC2)c1O 1330 nM
CC1CCN(Cc2c(O)ccc3c(=O)c(Oc4ccccc4Cl)c(C(F)(F)F)oc23)CC1 1330 nM
CCN1CCN(Cc2c(O)ccc3c(=O)c(Oc4ccccc4Cl)c(C(F)(F)F)oc23)CC1 596 nM
CC1CCCN(Cc2c(O)ccc3c(=O)c(-c4ccccc4Cl)c(C(F)(F)F)oc23)C1 (stereo not drawn) 842 nM
O=c1c(-c2ccc(Br)cc2)coc2c(CN3CCCCC3)c(O)ccc12 2110 nM
CC1CCCN(Cc2c(O)ccc3c(=O)c(-c4ccc(Cl)cc4)coc23)C1 (stereo not drawn) 1880 nM
Cc1oc2c(CN3CCCCC3)c(O)ccc2c(=O)c1-c1ccc(Cl)cc1 5310 nM
CC1CCCN(Cc2c(O)ccc3c(=O)c(Oc4ccccc4Cl)c(C(F)(F)F)oc23)C1 (stereo not drawn) 2110 nM
Cc1ccc(-c2[nH]n3c(=O)c4c(nc3c2C)CCCC4)cc1 2990 nM
O=C(NCCN1CCCC1)C1CN(S(=O)(=O)c2cccs2)CC12CCCCC2 (stereo not drawn) 13300 nM
c1ccc2c(NCCc3c[nH]c4ccccc34)c3ccccc3nc2c1 1880 nM
CN(C)CCCNc1c2ccccc2nc2ccccc12 4220 nM
Cc1cc(Nc2nc3ccccc3nc2Cl)n(-c2ccccc2C)n1 842 nM
CC(C)CNc1nnnc2c1sc1nc(N3CCOCC3)c3c(c12)CCCC3 15000 nM
COc1cc(C(=O)NC2CCN(c3cc(-c4ccccc4)[nH]n3)CC2)cc(OC)c1OC 5960 nM

Potency, inactive:
O=C(NC[C@H]1O[C@H](Cc2cc(CN3CCNCC3)on2)CC[C@@H]1O)c1ccccc1F
COCc1cc(=O)n(CC(=O)NCc2cccc(OC)c2)c(N2CCOCC2)n1
O=C(Cc1ccccc1)NCC1CN(Cc2cccc(Cl)c2)CC12CN(c1ccccc1)C2 (stereo not drawn)
COc1ccccc1CNC(=O)c1cc2c(s1)CCN(C(=O)c1ccc(C)cc1)C2
N=c1n(N)c2ccccc2n1CC(=O)c1ccc(Br)cc1
Cc1ccc(OCC(=O)N2CCC(c3noc(-c4ccccn4)n3)C2)cc1 (stereo not drawn)
CCN1CCCC(c2nc3ccc(F)cc3c(=O)[nH]2)C1 (stereo not drawn)
O=C(Nc1ccccc1N1CCCC1)c1cc2ccccc2o1
Cc1ccc2c(c1)COc1c3ccc(C(=O)O)cc3nn1-2
O=C(Nc1ccc(F)c(F)c1)c1ccc(=O)n(Cc2ccc(F)cc2)c1
Cc1cccc(NC(=O)CCN2CCN(c3ccccc3F)CC2)c1
Cc1ccc(CC(=O)NCc2nnc3c(-c4nc(C(C)C)no4)cccn23)cc1
CCOc1ccc(-c2cc3c(=O)n(CCNC(=O)c4ccccc4)ccn3n2)cc1
Cc1ccc(Sc2ccc(N3CCCC(C(=O)Nc4ccc(F)c(Cl)c4)C3)nn2)cc1 (stereo not drawn)
COc1ccccc1S(=O)(=O)Cc1ccc(C(=O)NCc2cccs2)o1
Cc1nnc([C@H]2CCN(Cc3c[nH]c4ccccc34)C2)o1
COc1ccc(-c2noc(-c3cccn3CC(=O)Nc3cc(C)ccc3C)n2)cc1F
CC(C)(C)CC(=O)Nc1ccc(S(=O)(=O)N2CCCC2)cc1
CCCC(=O)NCCc1noc(-c2ccccc2)n1
O=C(c1ccccc1-c1ncc[nH]1)N1CC[C@@H](c2ccc3c(c2)OCO3)[C@H](O)C1
O=c1nc2ccccn2c2ccc(S(=O)(=O)N3CCCCC3)cc12
CC(=O)Nc1cccc(C(=O)NC2CCCN(c3cc(-c4ccc(Cl)cc4)[nH]n3)C2)c1 (stereo not drawn)
O=C(NCCCn1cccn1)C1Cn2cccc2C(=O)N1Cc1ccccc1 (stereo not drawn)
CN(C)S(=O)(=O)N1CCCC(Cn2c(C3CC3)nc3cccnc32)C1 (stereo not drawn)
CC1CC(C)CN(C(=O)CCNC(=O)c2ccccc2Cl)C1 (stereo not drawn)
COc1ccc(C(=O)N2CCC3(CC2)CC(C(C)C)=NO3)cc1
CN(C)c1cc(=O)c2ccnc(-c3ccccc3F)c2o1
CCOC(=O)CC(=O)CSc1ccc2nnc(-c3ccccc3)n2n1
Cc1noc(-c2cn(C3CCN(C(=O)C(C)Oc4ccc(Cl)cc4)CC3)nn2)n1 (stereo not drawn)
COc1ccc(C(=O)Nc2cccc(-c3nnc4n3CCCC4)c2)cc1F
Cc1ccc(Oc2nc3c(c(=O)n(Cc4ccccc4)c(=O)n3C)n2C)cc1C
O=C(O)COc1ccc(-c2nccc(-c3cccs3)n2)cc1
O=C1CC(c2ccccc2)N(S(=O)(=O)c2cccc(F)c2)CCCCCN1 (stereo not drawn)
CCc1ccc(CNC(=O)c2cc3cc4ccc(OC)cc4nc3o2)cc1
CCOc1ccccc1Nc1nc2ccccc2nc1NS(=O)(=O)c1ccc(Cl)cc1
COc1ccc(C2Cn3cnc(C(=O)N4CCC(C(=O)Nc5ccc(F)c(C)c5)CC4)c3CO2)cc1 (stereo not drawn)
CCn1cnnc1CC1CCN(C(=O)C2CC2)CC1
CCCc1noc(-c2cccn3c(CNC(=O)c4ccc(OC)cc4C)nnc23)n1
CC(=O)NCCc1ncc(C)n1C1CCC1
CCC(C)NC(=O)c1cc2c(Cl)nc3ccc(C)cc3c2s1 (stereo not drawn)
CCCn1nnc(NC(=S)NC(=O)Cc2ccccc2)n1
